Structures are written as SMILES. Inconclusive results are not listed. A number with no mark means an inactive call. Active and inactive are the calls of the source. Calls follow the shape of the dose curve; as a rule, active = well fitted activation curve with a large enough effect in the signal ratio in the repeat runs (not every such curve was filed as active); inconclusive = weak or mixed curves; inactive = flat fitted curve, though single readings scatter; the % refers to the signal ratio.

The values that follow come from PubChem BioAssay (Tox21).
% is scaled to controls: 0 for no effect and ±100 for the full control effect.

The nature of this experiment: qHTS assay to identify small molecule agonists of the hypoxia (HIF-1) signaling pathway (AID 1224846). As to conditions: HRE-bla ME-180 cells, beta-lactamase ratio, 17 h; series mostly up to 76.8 µM. The source says: U.S. Tox21 Program National Center for Advancing Translational Sciences [NCATS] NIH Chemical Genomics Center [NCGC] U.S. Environmental Protection Agency [EPA] National Institutes of Environmental Health Sciences [NIEHS] National Toxicology Program [NTP] U.S. Food and Drug Administration [FDA] Tox21 Assay Overview: Hypoxia-inducible factor-1 (HIF-1) is the major hypoxia-regulated transcription factor that controls cellular responses to low oxygen concentration. HIF-1 is composed of two subunits: hypoxia responsive HIF-1-alpha and constitutively expressed HIF-1-beta, which is also known as aryl hydrocarbon receptor nuclear translocator. During hypoxic conditions, HIF-1-alpha heterodimerizes with HIF-1-beta and translocates into the nucleus where the HIF-1 complex binds to the hypoxia-response element (HRE) and activates expression of target genes such as VEGF (vascular endothelial growth factor). The HIF-1 pathway is essential to normal growth and development, and is involved in the pathophysiology of cancer, inflammation, and ischemia. Using a beta-lactamase reporter-gene under control of the hypoxia response element, a cell-based assay [CellSensor(TM) HRE-bla ME-180 from Life Technologies, Carlsbad, CA] was used to measure hypoxia-induced signaling. Tox21 10K library compounds were measured for their ability to induce the reporter gene activity.
Tox21 Assay Protocol Summary: HRE-bla ME-180 cells were dispensed at 2,000 cells per well in 6 uL of assay medium containing 0.5% dialyzed FBS into black wall/clear-bottom 1536-well plates using a Multidrop Combi (Thermo Scientific, Waltham, MA) dispenser. After the assay plates were incubated at 37C and 5% CO2 for 5 hrs, 23 nL of compounds dissolved in DMSO, positive controls or DMSO only was transferred to each well of the assay plate using a Pintool station (Kalypsys, San Diego, CA). The assay plates were incubated at 37C and 5% CO2 for 17 hrs. One uL of LiveBLAzerTM B/G FRET substrate (CCF4-AM) (Life Technologies) was added to each well using a Flying Reagent Dispenser (Aurora Discovery, San Diego, CA).
Background: qHTS replaces the single test concentration by a dilution series.
Regarding `CCC(C)COC(C)=O` (stereo not given), the outcome was inactive. Regarding `CC(C)(O)c1ccc(CNC(=O)c2cccnc2Oc2ccc3nonc3c2)cc1`, the outcome was inactive.

With `COc1cc(Nc2c(C#N)cnc3cc(OCCCN4CCN(C)CC4)c(OC)cc23)c(Cl)cc1Cl`, the outcome was inactive. For `O=C(O)CCCCCCCCCCCBr`, the outcome was inactive. As for `CN1CCCC(n2nc(Cc3ccc(Cl)cc3)c3ccccc3c2=O)CC1` (stereo not given), the result was inactive. On to `CCOc1ccc(Cc2nccc3cc(OCC)c(OCC)cc23)cc1OCC`, for which the outcome was inactive. Take `O=c1[nH]c2ccc(Cl)cc2o1`: the result was inactive. On to `CC(=O)Nc1ccc(C)cc1C`, for which the result was inactive.

On to `COc1ccc(OC(=O)N(CC(=O)O)Cc2ccc(OCCc3nc(-c4ccccc4)oc3C)cc2)cc1`, for which the outcome was inactive.

As for `C1COC1`, the result was inactive. Same read-out and setting: the same measure for `O=C1Cc2cc(Cl)ccc2N1`: “inactive”. Turning to `CC(O)c1ccccc1` (stereo not given), the outcome was inactive. For the molecule `CC(=O)N/N=C/c1ccc([N+](=O)[O-])o1`, the result was inactive. `NC1[C@H]2CN(c3nc4c(cc3F)c(=O)c(C(=O)O)cn4-c3ccc(F)cc3F)C[C@@H]12` (stereo not given in full): the outcome was inactive. For the molecule `N#[N+]c1ccc2c(S(=O)(=O)[O-])cccc2c1O`, the result was inactive.

As for `CC(C)=CCC/C(C)=C/CC/C(C)=C/CCC(=O)OC/C=C(\C)CCC=C(C)C`, the result was inactive. Still for that read-out and setting: next, `CCOC(=O)/C=C/C(=O)OCC`: “inactive”; `CC(C)(C)C(=O)C(=O)O`: “inactive”. As for `CCOC(=O)c1ccc(OCCN2C[C@H](O)[C@@H](O)[C@H](O)[C@H]2CO)cc1`, the outcome was inactive.

For the molecule `CC1=C(Br)C(=O)C(Br)=C/C1=C(/c1ccccc1S(=O)(=O)O)c1cc(Br)c(O)c(Br)c1C`, the outcome was inactive. In the case of `COc1cc(C(=O)NCCCCCC(=O)O)cc(OC)c1OC`, the result was inactive. Consider `CCOC(C)=O`, for which the outcome was inactive. With `CC(CO)CO`, the outcome was inactive.

In the case of `O=c1[nH]ncc2ccccc12`, the result was inactive. For `O=C1c2ccccc2C(=O)C1c1ccc(Br)cc1`, the result was inactive. As to `Nc1cccc2c1CN(C1CCC(=O)NC1=O)C2=O` (stereo not given), the result was inactive. The same measure, in the same setting: next, `CCOc1cccc(-n2cc(C(=O)N3CCN(c4cc(C(=O)O)c5ccccc5c4)CC3)nc2-c2ccc(C)cc2)c1`: “inactive”. As for `Cc1cccc(N(C)C(=S)Oc2ccc3c(c2)CCC3)c1`, the result was inactive. `O=C1c2ccccc2C(=O)N1CCc1noc(-c2ccc(CN3CCCCCC3)s2)n1`: the outcome was inactive.

For `CCOC(=O)C1=C(C)NC(C)=C(C(=O)OC)C1c1cccc(Cl)c1Cl` (stereo not given), the outcome was inactive. With `CCCCC(CC)COP(=O)(O)O` (stereo not given), the result was inactive. For `C=COCC(C)C`, the result was inactive. `CCCC(=O)C(=O)O`: the result was inactive. For `CC(C)(c1ccccc1)c1ccccc1`, the outcome was inactive. On to `Cc1cc(C)cc(N)c1`, for which the result was inactive.

Consider `Cc1cccc(O)c1N`, for which the result was inactive.

As to `CC1=Nc2ccc3ccccc3c2C1(C)C`, the outcome was inactive. For `Cc1cc(=O)c2c(O)c3c(O)cc(=O)c4c3c3c(cc(O)c1c23)C(C)(C)C=4O`, the activation is -2.37% [at 15.8 µM].

In the case of `C=CC(=O)[O-].C=CC(=O)[O-].[Zn+2]`, the outcome was inactive. Turning to `CC(C)C(O)(c1ccc(OC(F)(F)F)cc1)c1cncnc1` (stereo not given), the outcome was inactive.
